{"source": "PubChem BioAssay (EPA / NIEHS)", "note": "Activity calls are given as the source filed them. Rule for the calls, unless noted: active = hit-call score of the fitted dose curve at least 0.9, where 1 is the maximum; inactive = score below 0.9."}
{"test_system": "SERPINA7 (gene 6906)", "test": "CCTE_GLTED_hTBG: CCTE's human Thyroxine-binding Globulin (TBG) Inhibition Assay, Great Lakes Toxicology and Ecology Division (GLTED) Lab (AID 2284343; active = hit-call score of the fitted dose curve at least 0.9, where 1 is the maximum;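 note: active chemicals lower fluorescence versus DMSO baseline by displacing probe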)", "how_it_was_run": "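Human thyroxine-binding globulin was exposed to each chemical for 2 hours, during which the ANSA probe could be displaced. Fluorescence was then measured at 380/475 nm, and loss of signal was analysed relative to DMSO.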"}
{"smiles": "O=C(Nc1ccc2c(O)c(N=Nc3ccc(N=Nc4ccc(S(=O)(=O)O)cc4)cc3)c(S(=O)(=O)O)cc2c1)c1ccccc1", "AC50": "16.6 µM (active)"}
{"smiles": "Oc1ccc2cc(SSc3ccc4cc(O)ccc4c3)ccc2c1", "AC50": "0.423 µM (active)"}
{"smiles": "N[C@@H](Cc1cc(I)c(Oc2cc(I)c(O)c(I)c2)c(I)c1)C(=O)O", "AC50": "0.0273 µM (active)"}
{"smiles": "CCCCC(CC)COC(=O)c1ccc(O)cc1", "note": "(stereo unspecified)", "AC50": "5.72 µM (active)"}
{"test_system": "not listed separately", "test": "CCTE_Padilla_ZF_Score.General: CCTE's 144 Hour Post-fertilization zebrafish Assay Score for General Malformation, Padilla Lab (AID 2284411)", "how_it_was_run": "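Malformation, death and hatching were scored at 6 dpf by two blinded observers under a stereo microscope. Embryos were dosed singly from 6-8 hpf in sealed plates of 10% Hanks' at 26C and rinsed on 5 dpf; DMSO baseline.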"}
{"smiles": "c1ccc(Oc2ccccc2)cc1", "outcome": "inactive"}
{"smiles": "C=Cc1ccncc1", "AC50": "22.6 µM (active)"}
{"smiles": "C[C@@H]1CCN(C(=O)[C@H](CCCN=C(N)N)NS(=O)(=O)c2cccc3c2NC[C@H](C)C3)[C@@H](C(=O)O)C1", "outcome": "inactive"}
{"smiles": "c1ccc(CCc2ccccc2)cc1", "outcome": "inactive"}
{"smiles": "CN(c1nccc(=O)[nH]1)C1CCN(c2nc3ccccc3n2Cc2ccc(F)cc2)CC1", "outcome": "inactive"}
{"smiles": "CCN(CC)C(=O)N(CC)CC", "outcome": "inactive"}
{"smiles": "FC(F)(F)COCC(F)(F)F", "outcome": "inactive"}
{"smiles": "CCCCCC(C=O)=Cc1ccccc1", "outcome": "inactive"}
{"smiles": "C=C(C)C(=O)OCCOCCOCCOC(=O)C(=C)C", "outcome": "inactive"}
{"smiles": "CC1(C)C2=CCCC(C)(C)[C@]23CC[C@H]1C3", "outcome": "inactive"}
{"smiles": "COc1ccc(CCN2CCC(Nc3nc4ccccc4n3Cc3ccc(F)cc3)CC2)cc1", "AC50": "0.439 µM (active)"}
{"smiles": "C=C(C)C(=O)OCCOCCOCCOCCOC(=O)C(=C)C", "outcome": "inactive"}
